{"source": "paper PMC4336329", "about": "(PLoS ONE, 2015)", "note": "In all, about 310,000 compounds went through this assay and about 14,000 (4.5%) showed an effect of 50% or more. Effects have a minus sign here. The list comes from a sample in which strong results are over-represented; it also holds similar structures and randomly drawn compounds.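 Also: peak tail current of the secondary pulse compared with the same well before compound.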", "data": [{"target": "human ether-à-go-go-related gene (hERG) potassium channel (human, UniProt Q12809)", "sequence (Q12809 whole entry, looked up)": "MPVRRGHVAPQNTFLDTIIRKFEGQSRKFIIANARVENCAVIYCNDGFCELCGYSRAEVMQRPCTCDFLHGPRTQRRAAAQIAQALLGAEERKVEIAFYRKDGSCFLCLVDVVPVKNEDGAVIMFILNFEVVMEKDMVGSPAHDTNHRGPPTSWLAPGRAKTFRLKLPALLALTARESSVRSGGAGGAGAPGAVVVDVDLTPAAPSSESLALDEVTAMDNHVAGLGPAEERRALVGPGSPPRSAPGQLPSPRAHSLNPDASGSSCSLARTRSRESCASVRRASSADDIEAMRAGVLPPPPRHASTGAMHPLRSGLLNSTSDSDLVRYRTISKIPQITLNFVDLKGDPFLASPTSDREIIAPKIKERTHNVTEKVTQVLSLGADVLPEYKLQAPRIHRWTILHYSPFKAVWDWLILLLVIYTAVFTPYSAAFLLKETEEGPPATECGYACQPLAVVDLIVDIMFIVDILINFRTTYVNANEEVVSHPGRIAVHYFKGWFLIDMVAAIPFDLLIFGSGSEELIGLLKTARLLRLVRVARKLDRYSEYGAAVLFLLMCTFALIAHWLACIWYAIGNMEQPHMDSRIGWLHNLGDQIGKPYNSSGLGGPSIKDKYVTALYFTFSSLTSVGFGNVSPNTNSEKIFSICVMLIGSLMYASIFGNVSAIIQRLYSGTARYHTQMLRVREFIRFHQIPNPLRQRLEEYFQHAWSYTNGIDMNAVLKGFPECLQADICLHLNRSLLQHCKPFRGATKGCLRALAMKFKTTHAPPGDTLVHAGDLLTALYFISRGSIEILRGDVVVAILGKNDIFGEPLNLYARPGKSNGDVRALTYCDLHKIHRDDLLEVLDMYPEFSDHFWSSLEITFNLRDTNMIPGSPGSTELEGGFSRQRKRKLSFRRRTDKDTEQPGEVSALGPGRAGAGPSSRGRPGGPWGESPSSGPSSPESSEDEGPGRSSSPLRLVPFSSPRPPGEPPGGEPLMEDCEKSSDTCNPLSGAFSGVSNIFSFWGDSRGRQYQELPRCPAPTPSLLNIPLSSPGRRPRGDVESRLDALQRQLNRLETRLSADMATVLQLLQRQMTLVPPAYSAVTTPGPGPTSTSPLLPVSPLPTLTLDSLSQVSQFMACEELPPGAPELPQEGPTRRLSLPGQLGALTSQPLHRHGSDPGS", "assay": "primary screen, population patch clamp on CHO cells stably expressing hERG; higher = less effect of the substance", "units": {"hERG current change (%, negative = inhibition) at 10uM": "%"}, "values": [{"smiles": "CCOC(=O)N1CCC(NC(=O)c2cc(COc3ccc(F)cc3Cl)on2)CC1", "hERG current change (%, negative = inhibition) at 10uM": -0.672}, {"smiles": "CCCCN(CC)Cc1ccc(CNC(=S)Nc2c(C)cc(C)cc2C)o1", "hERG current change (%, negative = inhibition) at 10uM": -54.8}, {"smiles": "CCOCCn1c(=O)c2c(nc3n2CCCN3CCc2ccccc2)n(C)c1=O", "hERG current change (%, negative = inhibition) at 10uM": -22.8}, {"smiles": "CCN(CC)/C(=N\\S(=O)(=O)c1ccc(F)cc1)c1ccccc1", "hERG current change (%, negative = inhibition) at 10uM": 8.34}, {"smiles": "CCOc1cccc2sc(N(CCN(C)C)C(=O)c3ccc4ccccc4c3)nc12.Cl", "hERG current change (%, negative = inhibition) at 10uM": -51.5}, {"smiles": "COc1ccc([C@H]2CC(=O)C=C(c3ccc(Cl)cc3C)C2)cc1", "hERG current change (%, negative = inhibition) at 10uM": 4.03}, {"smiles": "CS(=O)(=O)N1CCN(C2CCN(Cc3ccccc3)CC2)CC1", "hERG current change (%, negative = inhibition) at 10uM": -1.48}, {"smiles": "O=C(Nc1ccccc1)c1nnn(Cc2ccccc2)c1NC(=O)C(F)(F)F", "hERG current change (%, negative = inhibition) at 10uM": -7.45}, {"smiles": "CCC(=O)Nc1ccc(C(=O)CSc2nnc(-c3ccc(NS(=O)(=O)CC)cc3)o2)cc1OC", "hERG current change (%, negative = inhibition) at 10uM": 5.26}, {"smiles": "O=S(=O)(Nc1nc2ccccc2nc1NCC1CCCO1)c1ccc(F)cc1", "note": "(stereo not shown)", "hERG current change (%, negative = inhibition) at 10uM": -1.06}, {"smiles": "CC1CCC/C(=N\\NC(=S)Nc2ccccc2)C1", "note": "(stereo not shown)", "hERG current change (%, negative = inhibition) at 10uM": 7.36}, {"smiles": "C=CCc1c(C)nc(C)nc1N/N=C/c1ccc([N+](=O)[O-])cc1.Cl", "hERG current change (%, negative = inhibition) at 10uM": -56.3}, {"smiles": "CCN(CC)CCOC(=O)c1ccc2c(c1)OCCO2.Cl", "hERG current change (%, negative = inhibition) at 10uM": -11.4}, {"smiles": "COc1ccc(CCn2c(=S)[nH]c3ccc(N4CCOCC4)cc3c2=O)cc1OC", "hERG current change (%, negative = inhibition) at 10uM": 10.2}, {"smiles": "O=S(=O)(Nc1ccc(N2CCOCC2)cc1)c1ccc2ccccc2c1", "hERG current change (%, negative = inhibition) at 10uM": 3.3}, {"smiles": "Cc1cc(C)cc(NC(=O)c2ccc(S(=O)(=O)C(F)F)cc2)c1", "hERG current change (%, negative = inhibition) at 10uM": -29.7}, {"smiles": "CN(C)C(CNC(=O)c1cccc(C(F)(F)F)c1)c1ccco1", "note": "(stereo not shown)", "hERG current change (%, negative = inhibition) at 10uM": -11.8}, {"smiles": "O=C(CSc1nc2c(c(=O)n1-c1ccc(F)cc1)SCC2)Nc1ccc2c(c1)OCO2", "hERG current change (%, negative = inhibition) at 10uM": -2.35}, {"smiles": "N#Cc1ccc(C(=O)N2CCN(S(=O)(=O)c3ccc(Br)s3)CC2)cc1", "hERG current change (%, negative = inhibition) at 10uM": -63.5}, {"smiles": "CCOC(=O)c1ccc(S(=O)(=O)N2CCN(CC(O)COc3ccc(C#N)cc3)CC2)cc1.O=C(O)C(=O)O", "note": "(stereo not shown)", "hERG current change (%, negative = inhibition) at 10uM": -63.2}, {"smiles": "Cc1ccc(OCCOCCN2CCCCC2)c([N+](=O)[O-])c1.O=C(O)C(=O)O", "hERG current change (%, negative = inhibition) at 10uM": -37.5}, {"smiles": "Cc1ccc(OCC(=O)Nc2ccc3c(c2)nc(CCN2CCOCC2)n3C)cc1", "hERG current change (%, negative = inhibition) at 10uM": -51.3}, {"smiles": "CCOC(=O)c1c(NC(C)=O)sc2c(OC(C)=O)cccc12", "hERG current change (%, negative = inhibition) at 10uM": 8.8}, {"smiles": "CCOC(=O)C1CCCN(c2c(C(=O)c3ccccc3)cnc3ccc(OC)cc23)C1", "note": "(stereo not shown)", "hERG current change (%, negative = inhibition) at 10uM": -37.5}, {"smiles": "O=C(c1ccc(OC2CCN(C/C=C/c3ccccc3)CC2)cc1)N1CCCC1", "hERG current change (%, negative = inhibition) at 10uM": -75.7}, {"smiles": "CS(=O)(=O)N(CC(=O)NCc1cccnc1)C1CCCCC1", "hERG current change (%, negative = inhibition) at 10uM": 5.98}, {"smiles": "CN1c2ccsc2/C(=N/NC(=O)c2c(F)cccc2F)CS1(=O)=O", "hERG current change (%, negative = inhibition) at 10uM": 4.31}, {"smiles": "O=C(c1cccs1)N(Cc1cc2ccccc2[nH]c1=O)c1ccccc1", "hERG current change (%, negative = inhibition) at 10uM": -11.8}, {"smiles": "CCN(CC)c1cc(C)c2cc(NC(=O)c3ccccc3OC)ccc2n1", "hERG current change (%, negative = inhibition) at 10uM": -18.6}, {"smiles": "Cc1cc(NCCCn2ccnc2)n2ncc(-c3ccc(Cl)cc3)c2n1", "hERG current change (%, negative = inhibition) at 10uM": -68}, {"smiles": "CCOc1ccc(N2CC(C(=O)Oc3ccccc3)CC2=O)cc1", "note": "(stereo not shown)", "hERG current change (%, negative = inhibition) at 10uM": -10.9}, {"smiles": "Cn1cnnc1SCc1ccccc1[N+](=O)[O-]", "hERG current change (%, negative = inhibition) at 10uM": 13.7}, {"smiles": "Cc1c(NC(=S)NC(NC(=O)C(C)C)C(Cl)(Cl)Cl)c(=O)n(-c2ccccc2)n1C", "note": "(stereo not shown)", "hERG current change (%, negative = inhibition) at 10uM": -1.45}, {"smiles": "O=S(=O)(NC1CCCCC1N1CCCCC1)c1ccc(Cl)cc1", "note": "(stereo not shown)", "hERG current change (%, negative = inhibition) at 10uM": -5.16}, {"smiles": "CC12CCC(C(=O)NCc3ccco3)(OC1=O)C2(C)C", "note": "(stereo not shown)", "hERG current change (%, negative = inhibition) at 10uM": 2.02}, {"smiles": "Cc1ccc2[nH]c3c(=O)n(CC(=O)Nc4ccccc4N4CCN(C)CC4)ncc3c2c1", "hERG current change (%, negative = inhibition) at 10uM": -5.73}, {"smiles": "CCCC(c1nnnn1C1CCCCC1)N1CCN(C2CCCC2)CC1.Cl", "note": "(stereo not shown)", "hERG current change (%, negative = inhibition) at 10uM": -46.4}, {"smiles": "O=C(NCc1ccc(-c2csnn2)cc1)C1CC1", "hERG current change (%, negative = inhibition) at 10uM": 7.09}, {"smiles": "Nc1c(N(CCC2=CCCCC2)C(=O)COc2ccc(F)cc2)c(=O)[nH]c(=O)n1Cc1ccccc1", "hERG current change (%, negative = inhibition) at 10uM": -6.12}, {"smiles": "COc1ccc(N2CC(O)(c3ccc(OC(F)F)cc3)[N+]3=C2CCCC3)cc1.[Br-]", "note": "(stereo not shown)", "hERG current change (%, negative = inhibition) at 10uM": -70}, {"smiles": "CCN(CC(=O)Nc1ccc(NC(C)=O)cc1)C(=O)c1oc2ccccc2c1C", "hERG current change (%, negative = inhibition) at 10uM": -20.2}, {"smiles": "O=S(=O)(c1ccc(Cl)cc1)N1CCN(C2CCN(Cc3ccccc3)CC2)CC1", "hERG current change (%, negative = inhibition) at 10uM": -71.4}, {"smiles": "COc1ccc(C(=O)NC2CCCCCCC2)cc1OC", "hERG current change (%, negative = inhibition) at 10uM": 1.54}, {"smiles": "CCC1CCCCN1C(=O)CCS(=O)(=O)c1ccccc1", "note": "(stereo not shown)", "hERG current change (%, negative = inhibition) at 10uM": 13.7}, {"smiles": "O=C(Nc1ccccn1)C1(c2ccccc2)CCCC1", "hERG current change (%, negative = inhibition) at 10uM": -3.92}, {"smiles": "O=c1[nH]c2cc3c(cc2cc1CN(CCO)S(=O)(=O)c1ccccc1)OCCO3", "hERG current change (%, negative = inhibition) at 10uM": -19}, {"smiles": "CCn1c(N2CCN(CC(=O)Nc3cccc(C)c3C)CC2)nc2ccccc21", "hERG current change (%, negative = inhibition) at 10uM": -63.6}, {"smiles": "COc1ccc(C)cc1NC(=O)C(=O)NNC(=O)c1ccco1", "hERG current change (%, negative = inhibition) at 10uM": 17.6}, {"smiles": "Cc1cccc2sc(N(CCCN3CCOCC3)C(=O)CS(=O)(=O)c3ccc(F)cc3)nc12.Cl", "hERG current change (%, negative = inhibition) at 10uM": -16.9}, {"smiles": "CCOc1ncccc1C(=O)OCC(=O)Nc1cc(S(=O)(=O)N(CC)CC)ccc1C", "hERG current change (%, negative = inhibition) at 10uM": -42.8}, {"smiles": "Cc1cc(C)n(-c2nc(NCCCN(C)C)c3c4c(sc3n2)CCCC4)n1", "hERG current change (%, negative = inhibition) at 10uM": -65.2}, {"smiles": "COc1ccc(N2CCN(C(=O)COc3ccc4c(C)cc(=O)oc4c3)CC2)cc1", "hERG current change (%, negative = inhibition) at 10uM": -16.5}]}]}
